Results on nine molecules are retold here after PubChem BioAssay (NCATS).

“And” between values parts separate entries of the source, which are not always exact repeats. Equal entries are not always repeated. Records with an inconclusive call do not appear. More than one record can exist for a structure, and the calls need not agree. The source made the active and inactive calls. Unless noted, the call rests on the fitted dose curve; in most records, active means well fitted curve in the direction sought with a large enough effect; inconclusive means small, poorly fitted or top-dose-only effect, or another doubt; inactive means no such curve, though single readings can be large; an effect the other way counts as inactive or inconclusive.

A short description of experiment [1]: High-throughput drug toxicity screening in the BPDCN cell line Gen2.2 (AID 1224824; call rule not given here;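 further: cells exposed to compounds for 48 h before reading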). The note with it: Gen2.2 BPDCN cells; at 45.8 µM (top of the series) unless noted. The essentials: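 Gen2.2 cells, 500 per well in phenol red-free RPMI with 10% FBS, exposed to compounds 48 h at 37 C, 5% CO2; viability by CellTiter-Glo luminescence. Percent activity scaled to DMSO (100%) and 9.2 uM bortezomib final (0%).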

Experiment [2] is described as follows: High-throughput drug toxicity screening in the BPDCN cell line Cal-1 (AID 1224825; call rule not given here). The note with it: Cal-1 BPDCN cell viability, qHTS; at 45.8 µM (top of the series) unless noted. The method in brief:
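500 Cal-1 cells/well, RPMI + glutamine + 10% FBS (phenol red-free); cpd added by pin tool; 48 h, 37C, 5% CO2; CTG 15 min RT, lumi read. Normalised: DMSO 100%, bortezomib 9.2 uM 0%.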
A general note: In qHTS, concentration-response curves come from the screen itself.

Experiment [3] is described as follows: qHTS assay for measurement of the activity of small molecule inhibitors on Zika virus induced Caspase-3 activity in human iPSC derived neural progenitor cells (hNPCs) (AID 1224857). Further: nearly all actives have a fitted effect of over 65% in size. Further: potency means the concentration at half of the fitted maximal effect. The essentials:
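After overnight (16–20 h) culture at 350 cells/well, hNPCs get compound, then ZIKV 2 FFU/cell one hour later. Six hours on, Caspase-Glo 3/7 is added and luminescence measured.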

Experiment [4] in a line: qHTS assay for measurement of the activity of small molecule inhibitors on Zika virus induced Caspase-3 activity in human astrocytoma cells (AID 1224859).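 Further: plate controls were ZIKV-infected untreated cells for no effect and uninfected cells for full effect.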 The method in brief: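 Inhibition of Zika-induced caspase-3/7 activity: SNB-19 cells, 1 h compound pretreatment, ZIKV 2 FFU/cell for 6 h at 37 C, Caspase-Glo luminescence read-out.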
A short description of experiment [5]: qHTS Screen of the MIPE 4.0 Collection Against Ewings Sarcoma (RDES) (AID 1259252). Further: nearly all actives have a fitted effect of over 35% in size. Further: potency means the concentration at half of the fitted maximal effect. The method in brief:
(§1)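 CellTiter-Glo luminescence after 48 h compound exposure (titration) gave viability; percent activity used DMSO-treated cells as no inhibition and medium-only wells as full inhibition. Cells grown in RPMI/5% FBS, dosed 4 h post-seeding.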

Experiment [6] in a line: qHTS Screen of the MIPE 4.0 Collection Against Ewings Sarcoma (TC71) (AID 1259253). Further: nearly all actives have a fitted effect of over 40% in size. Further: potency means the concentration at half of the fitted maximal effect. The method in brief: as §1
Experiment [7] in a line: qHTS Screen of the MIPE 4.0 Collection Against Ewings Sarcoma (EW8) (AID 1259255). Further: nearly all actives have a fitted effect of over 35% in size. Further: potency means the concentration at half of the fitted maximal effect.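 On viability: 100% = DMSO-treated cells and 0% = medium-only wells without cells.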 The method in brief:
as §1

Experiment [8] in a line: qHTS Screen of the MIPE 4.0 Collection Against Ewings Sarcoma (TC32) (AID 1259256). Further: nearly all actives have a fitted effect of over 45% in size. Further: potency means the concentration at half of the fitted maximal effect. The essentials: as §1
Experiment [9] in a line: qHTS assay to identify small molecule inhibitors of chordoma cells - UCH-1 (AID 1259355). Further: nearly all actives have a fitted effect of over 55% in size. Further: potency means the concentration at half of the fitted maximal effect. The method in brief:
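Seed 800 cells per well; incubate overnight at 37 C, 5% CO2. Add test compounds (15 concentrations), then the auranofin–topoisomerase-agent combination. Incubate 48hr, add CellTiter-Glo, wait 30min, read luminescence.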

Experiment [10] can be described thus: qHTS assay to identify small molecule inhibitors of chordoma cells - UCH-2 (AID 1259356). Further: on the % scale 0 is the no-effect control and ±100 the full control effect.
A short description of experiment [11]: P-glycoprotein substrates identified in KB-8-5-11 adenocarcinoma cell line, qHTS therapeutic library screen (AID 1346987). Further: nearly all actives have a fitted effect of over 65% in size. Further: potency means the concentration at half of the fitted maximal effect. The essentials: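 Steps: plate 500 KB-8-5-11 cells/well in DMEM + 10% FCS (colchicine removed); pin compounds in dose-response; incubate 72 h, 37 degree C, 5% CO2; add CellTiter-Glo, 5 min; read luminescence.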
Experiment [12] addresses Atrial natriuretic peptide receptor 1 (Homo sapiens) (UniProt P16066). In words: Natriuretic polypeptide receptor (hNpr1) antagonism - Pilot screen (AID 1347049; calls by dose curve;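 further: agonist-evoked cGMP luminescence read 20 min after hNppA addition; on the % scale 0 is the no-effect control and ±100 the full control effect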). The essentials: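 Readout is cGMP-driven firefly luciferase luminescence in HEK293 cells carrying hNpr1 and a PDE5-domain GloSensor, read before and 20 min after 0.1 nM hNppA stimulation. Cells had 2% substrate reagent for 2 h and test compound for 30 min.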

The target in experiment [13] is Atrial natriuretic peptide receptor 2 (Homo sapiens) (UniProt P20594). In words: Natriuretic polypeptide receptor (hNpr2) antagonism - Pilot subtype selectivity assay (AID 1347050; calls by dose curve; further: on the % scale 0 is the no-effect control and ±100 the full control effect). The essentials:
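Pilot selectivity screen against hNpr2: HEK293 cGMP-sensor cells are treated with LOPAC1280 compounds, then with hNppC peptide at 1 nM final. The cGMP-driven luminescence change over 20 min at room temperature is the read-out.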

Sequence of Atrial natriuretic peptide receptor 1 (Homo sapiens) (P16066 whole entry, looked up): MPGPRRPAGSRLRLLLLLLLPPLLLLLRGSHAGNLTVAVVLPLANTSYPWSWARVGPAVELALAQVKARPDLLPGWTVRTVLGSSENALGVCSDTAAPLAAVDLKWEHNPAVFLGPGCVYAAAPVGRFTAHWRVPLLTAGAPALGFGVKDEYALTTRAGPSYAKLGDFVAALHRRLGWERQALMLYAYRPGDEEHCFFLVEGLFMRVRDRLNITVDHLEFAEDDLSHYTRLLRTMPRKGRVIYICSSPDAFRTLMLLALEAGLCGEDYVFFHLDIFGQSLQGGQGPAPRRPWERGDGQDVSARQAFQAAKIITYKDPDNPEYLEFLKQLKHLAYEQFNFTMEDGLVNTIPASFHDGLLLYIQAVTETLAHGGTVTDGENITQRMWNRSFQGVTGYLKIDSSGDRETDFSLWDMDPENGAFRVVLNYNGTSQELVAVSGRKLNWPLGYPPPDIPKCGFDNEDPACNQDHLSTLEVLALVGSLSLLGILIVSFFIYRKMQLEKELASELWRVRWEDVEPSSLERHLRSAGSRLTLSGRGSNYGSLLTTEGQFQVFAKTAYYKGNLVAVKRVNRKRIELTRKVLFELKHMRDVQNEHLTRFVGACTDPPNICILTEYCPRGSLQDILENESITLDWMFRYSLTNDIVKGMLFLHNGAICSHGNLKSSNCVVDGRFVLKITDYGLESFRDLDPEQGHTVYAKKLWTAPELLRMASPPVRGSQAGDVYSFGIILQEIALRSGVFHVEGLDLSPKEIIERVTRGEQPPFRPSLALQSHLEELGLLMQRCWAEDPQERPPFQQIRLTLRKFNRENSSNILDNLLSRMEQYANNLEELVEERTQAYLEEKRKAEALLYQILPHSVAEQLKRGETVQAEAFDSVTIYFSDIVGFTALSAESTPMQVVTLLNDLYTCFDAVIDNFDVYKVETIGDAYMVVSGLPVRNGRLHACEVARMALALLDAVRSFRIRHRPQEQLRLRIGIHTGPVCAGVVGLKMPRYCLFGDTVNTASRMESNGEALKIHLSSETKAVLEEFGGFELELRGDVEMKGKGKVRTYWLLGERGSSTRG
Sequence of Atrial natriuretic peptide receptor 2 (Homo sapiens) (P20594 whole entry, looked up): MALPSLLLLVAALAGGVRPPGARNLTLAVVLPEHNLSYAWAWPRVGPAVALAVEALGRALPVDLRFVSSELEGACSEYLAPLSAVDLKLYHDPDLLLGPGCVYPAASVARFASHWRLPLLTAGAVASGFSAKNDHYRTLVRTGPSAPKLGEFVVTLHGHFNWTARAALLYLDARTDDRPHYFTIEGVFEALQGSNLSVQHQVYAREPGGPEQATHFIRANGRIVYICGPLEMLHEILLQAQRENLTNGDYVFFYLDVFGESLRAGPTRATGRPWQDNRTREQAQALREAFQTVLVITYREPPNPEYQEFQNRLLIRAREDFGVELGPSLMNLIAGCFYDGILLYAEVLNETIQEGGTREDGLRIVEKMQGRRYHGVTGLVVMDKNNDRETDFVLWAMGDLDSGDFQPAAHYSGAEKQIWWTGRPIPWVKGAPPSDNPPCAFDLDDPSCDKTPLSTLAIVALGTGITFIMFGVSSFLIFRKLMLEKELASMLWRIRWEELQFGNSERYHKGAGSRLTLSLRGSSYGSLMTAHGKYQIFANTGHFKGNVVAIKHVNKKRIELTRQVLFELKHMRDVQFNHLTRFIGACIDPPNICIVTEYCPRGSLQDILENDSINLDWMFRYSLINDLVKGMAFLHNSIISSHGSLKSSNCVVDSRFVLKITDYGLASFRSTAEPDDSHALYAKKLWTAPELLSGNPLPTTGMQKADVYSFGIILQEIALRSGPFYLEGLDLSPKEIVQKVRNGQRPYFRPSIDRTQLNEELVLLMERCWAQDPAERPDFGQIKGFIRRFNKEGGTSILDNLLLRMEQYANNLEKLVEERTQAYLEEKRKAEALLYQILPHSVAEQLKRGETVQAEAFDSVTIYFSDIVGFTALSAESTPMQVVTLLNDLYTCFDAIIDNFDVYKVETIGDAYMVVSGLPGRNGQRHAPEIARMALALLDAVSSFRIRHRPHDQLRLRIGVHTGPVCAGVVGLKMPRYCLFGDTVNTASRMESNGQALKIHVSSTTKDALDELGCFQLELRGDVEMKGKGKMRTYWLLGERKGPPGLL

`S=P(N1CC1)(N1CC1)N1CC1`: in experiment [1], the cell viability, % of control (lower = more cytotoxic) stood at 92%. Also, in [2], the viability (% of control) stood at 27.1%. Besides, the Potency entry in [3], in experiment [4], in [9], in [10] and in [11] was “inactive” in each case. Moreover, the Potency in experiment [5] is 16.6 µM (active); in [6], 16.6 µM (active); in [7], 6.62 µM (active); in experiment [8], 2.64 µM (active).

`COc1ccccc1OCC(O)COC(N)=O` (stereo not given): in [1], the cell viability, % of control (lower = more cytotoxic) was 109%. Also, in [2], the viability (% of control) was 124%. Further, the Potency result in experiment [3], in experiment [4], in experiment [5], in experiment [6], in [7] and in [8] was “inactive” each time. In addition, the Potency entry in experiment [9], in experiment [10] and in [11] was “inactive” each time.

With `CN(C)CCc1c[nH]c2ccc(C[C@H]3COC(=O)N3)cc12`, the cell viability, % of control (lower = more cytotoxic) in experiment [1] is 88.7%. Besides, the viability (% of control) in experiment [2] came to 99.9%. The Potency result in experiment [3], in experiment [4], in [5], in experiment [6], in experiment [7] and in experiment [8] was “inactive” throughout. Besides, the Potency result in [10] and in experiment [11] was “inactive” in each case.

Take `CCN(CC)CC#CCOC(=O)C(O)(c1ccccc1)C1CCCCC1` (stereo not given): the cell viability, % of control (lower = more cytotoxic) in experiment [1] is 205%. For the same molecule, the viability (% of control) in experiment [2] amounted to 104%. Besides, the Potency entry in experiment [3], in [4], in experiment [5], in [6], in [7] and in experiment [8] was “inactive” each time. Also, the Potency result in [9], in experiment [10], in [11], in experiment [12] and in experiment [13] was “inactive” in each case.

With `CC(C)(C#N)c1cc(Cn2cncn2)cc(C(C)(C)C#N)c1`, the cell viability, % of control (lower = more cytotoxic) in [1] was 47%. The viability (% of control) in [2] worked out at 105%. Besides, the Potency entry in experiment [3], in experiment [4], in experiment [5], in [6], in [7] and in [8] was “inactive” throughout. Besides, the Potency entry in experiment [9] is “inactive”.

As to `COc1ncnc(NS(=O)(=O)c2ccc(N)cc2)c1OC`, the cell viability, % of control (lower = more cytotoxic) in experiment [1] was 106%. In [2], the viability (% of control) is 96.2%. Further, the Potency entry in [3], in experiment [4], in experiment [5], in experiment [6], in experiment [7] and in [8] was “inactive” in each case. Further, the Potency result in [9] and in experiment [11] was “inactive” each time.

Turning to `C1CCC(C(CC2CCCCN2)C2CCCCC2)CC1` (stereo not given), in experiment [1], the cell viability, % of control (lower = more cytotoxic) stood at 7.33%. Further, the viability (% of control) in experiment [2] was 5.18%. Also, the Potency entry in experiment [3] and in [4] was “inactive” each time. The Potency is 23.5 µM (active) in [5]; 13.2 µM (active) in experiment [6]; 13.2 µM (active) in [7]; 16.6 µM (active) in experiment [8]; 31.6 µM (active) in experiment [9]; 5.17 µM (active) and 16.6 µM (active) in [11].

For `Cc1cccc(Nc2ccncc2S(=O)(=O)NC(=O)NC(C)C)c1`, in experiment [1], the cell viability, % of control (lower = more cytotoxic) came out at 90.1%. The viability (% of control) in experiment [2] is 107%. In experiment [3], the Potency result was “inactive and 18.7 µM (active)”. The Potency result in experiment [4], in experiment [5], in experiment [6], in experiment [7], in [8] and in experiment [9] was “inactive” each time. Besides, the Potency result in experiment [11] was “inactive”.

Consider `CCCc1cc(C(N)=S)ccn1`, for which, in [1], the cell viability, % of control (lower = more cytotoxic) stood at 119%. Further, in experiment [2], the viability (% of control) was 93.7%. For the same molecule, the Potency entry in experiment [3], in [4], in experiment [5], in experiment [6], in [7] and in [8] was “inactive” in each case. In addition, the Potency entry in experiment [9], in experiment [10] and in [11] was “inactive” throughout.
